The supplement of paper PMC11732987, “Enantioselective OTUD7B fragment discovery through chemoproteomics screening and high-throughput optimisation” (Communications Chemistry, 2025)

Columns and labels:
Assay in all cases: log2 ratio of Biotin-Ahx-Ub-VS probe labelling (compound/DMSO); higher = less target engagement, active = hit call of the paper (q ≤ 0.05, log2 ratio ≤ -1)
Conditions in all cases: treatment time: 3 h
[1] = compound: CCC1N(CCc2sccc12)C(=O)CCl
How it was run: (§1)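 Compound at 50 or 200 µM, or DMSO, was applied for 3 h in triplicate to HEK293T lysate (495 µg per sample, Tris/CHAPS/IGEPAL buffer with protease inhibitors), after which Biotin-Ahx-Ub-VS was added at 0.5 µM final for 1 h. The labelled DUBs were pulled down with NeutrAvidin, digested with LysC and trypsin, and run by diaPASEF LC-MS/MS. Ratios are averaged base-two logs of compound over DMSO from median-normalised label-free quantities by unpaired t-test, counting only proteins with at least 2 unique peptides.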

[2] = compound: CN1c2ccccc2C(CS1(=O)=O)NC(=O)CCl
How it was run: as §1

[3] = compound: Cl.ClCC(=O)N1CCc2ncncc2C1
How it was run: as §1

[4] = compound: Cl.Cn1ncc2C(CCCc12)NC(=O)CCl
How it was run: as §1

[5] = compound: ClCC(=O)NC1CCOc2ccccc12
How it was run: as §1

[6] = compound: ClCC(=O)NC1CCCc2ccccc12
How it was run: (§2)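 Spectronaut label-free, global-median-normalised protein quantities underlie these values, which are average ratios of compound to vehicle from an unpaired t-test. They are reported as log2 and include only proteins identified by two or more unique peptides. Samples of HEK293T lysate (495 µg) were treated in triplicate with a compound concentration series or vehicle for 3 h, then labelled with Biotin-Ahx-Ub-VS at 0.5 µM final for 1 h before NeutrAvidin enrichment, LysC and trypsin digestion, and diaPASEF LC-MS/MS.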

[7] = compound: ClCC(=O)N[C@@H]1CCCc2ccccc12
How it was run: as §2

[8] = compound: ClCC(=O)N[C@H]1CCCc2ccccc12
How it was run: as §2

[9] = compound: CCC1N(CCc2cc(OC)c(Cl)cc12)C(=O)CCl
How it was run: as §1

[10] = compound: CCCC1N(CCc2cc(OC)c(OC)cc12)C(=O)CCl
How it was run: as §1

Measured: log2 ratio of Biotin-Ahx-Ub-VS probe labelling

USP15 (UniProt Q9Y4E8)
Sequence of UniProt Q9Y4E8 (Q9Y4E8 whole entry): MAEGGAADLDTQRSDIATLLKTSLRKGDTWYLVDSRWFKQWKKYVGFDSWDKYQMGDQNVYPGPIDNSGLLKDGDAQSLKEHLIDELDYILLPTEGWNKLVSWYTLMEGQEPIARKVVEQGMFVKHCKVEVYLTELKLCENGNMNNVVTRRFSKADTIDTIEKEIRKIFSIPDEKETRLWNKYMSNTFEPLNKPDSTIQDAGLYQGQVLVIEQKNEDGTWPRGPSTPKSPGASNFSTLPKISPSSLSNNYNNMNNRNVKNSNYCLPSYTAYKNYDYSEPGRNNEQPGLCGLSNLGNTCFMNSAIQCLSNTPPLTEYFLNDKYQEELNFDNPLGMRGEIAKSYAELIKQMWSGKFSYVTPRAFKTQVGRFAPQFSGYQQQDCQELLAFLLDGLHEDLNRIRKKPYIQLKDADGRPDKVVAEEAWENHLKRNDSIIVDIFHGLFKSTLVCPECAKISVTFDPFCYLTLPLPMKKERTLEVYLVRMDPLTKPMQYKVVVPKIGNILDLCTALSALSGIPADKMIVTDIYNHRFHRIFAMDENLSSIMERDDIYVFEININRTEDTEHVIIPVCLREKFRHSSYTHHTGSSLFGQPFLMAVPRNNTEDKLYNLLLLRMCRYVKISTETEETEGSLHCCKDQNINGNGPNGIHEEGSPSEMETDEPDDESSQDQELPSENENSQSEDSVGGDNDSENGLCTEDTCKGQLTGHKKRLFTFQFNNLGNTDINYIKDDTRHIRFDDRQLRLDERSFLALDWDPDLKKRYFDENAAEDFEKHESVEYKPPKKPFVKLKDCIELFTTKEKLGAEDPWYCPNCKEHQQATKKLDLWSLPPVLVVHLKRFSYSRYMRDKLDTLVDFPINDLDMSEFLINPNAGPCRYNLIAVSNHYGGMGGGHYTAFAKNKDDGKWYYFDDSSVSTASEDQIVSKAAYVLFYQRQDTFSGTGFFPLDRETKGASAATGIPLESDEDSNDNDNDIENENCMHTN
inactive: [1]; compound concentration: 50uM -0.208 | [1]; compound concentration: 200uM -0.456 | [2]; compound concentration: 50uM -0.352 | [2]; compound concentration: 200uM -0.178 | [3]; compound concentration: 50uM -0.273 | [3]; compound concentration: 200uM -0.899 | [4]; compound concentration: 50uM 0.0231 | [4]; compound concentration: 200uM 0.118 | [5]; compound concentration: 50uM -0.104 | [5]; compound concentration: 200uM -0.0799 | [6]; compound concentration: 0.78uM -0.111 | [6]; compound concentration: 1.56uM 0.00504 | [6]; compound concentration: 3.13uM -0.0668 | [6]; compound concentration: 6.25uM 0.00578 | [6]; compound concentration: 12.5uM 0.00284 | [6]; compound concentration: 25uM -0.194 | [6]; compound concentration: 50uM -0.0476 | [6]; compound concentration: 100uM -0.0886 | [6]; compound concentration: 200uM -0.0894 | [7]; compound concentration: 0.78uM -0.15 | [7]; compound concentration: 1.56uM -0.0871 | [7]; compound concentration: 3.13uM -0.0689 | [7]; compound concentration: 6.25uM -0.0495 | [7]; compound concentration: 12.5uM -0.0456 | [7]; compound concentration: 25uM -0.00914 | [7]; compound concentration: 50uM -0.0377 | [7]; compound concentration: 100uM -0.0901 | [7]; compound concentration: 200uM -0.162 | [8]; compound concentration: 0.78uM -0.089 | [8]; compound concentration: 1.56uM -0.101 | [8]; compound concentration: 3.13uM -0.0661 | [8]; compound concentration: 6.25uM 0.0971 | [8]; compound concentration: 12.5uM -0.119 | [8]; compound concentration: 25uM -0.0896 | [8]; compound concentration: 50uM -0.0399 | [8]; compound concentration: 100uM -0.0575 | [8]; compound concentration: 200uM -0.135 | [9]; compound concentration: 50uM -0.143 | [9]; compound concentration: 200uM -0.873 | [10]; compound concentration: 50uM -0.696
active: [10]; compound concentration: 200uM -1.38

USP39 (UniProt Q53GS9)
Sequence of UniProt Q53GS9 (Q53GS9 whole entry): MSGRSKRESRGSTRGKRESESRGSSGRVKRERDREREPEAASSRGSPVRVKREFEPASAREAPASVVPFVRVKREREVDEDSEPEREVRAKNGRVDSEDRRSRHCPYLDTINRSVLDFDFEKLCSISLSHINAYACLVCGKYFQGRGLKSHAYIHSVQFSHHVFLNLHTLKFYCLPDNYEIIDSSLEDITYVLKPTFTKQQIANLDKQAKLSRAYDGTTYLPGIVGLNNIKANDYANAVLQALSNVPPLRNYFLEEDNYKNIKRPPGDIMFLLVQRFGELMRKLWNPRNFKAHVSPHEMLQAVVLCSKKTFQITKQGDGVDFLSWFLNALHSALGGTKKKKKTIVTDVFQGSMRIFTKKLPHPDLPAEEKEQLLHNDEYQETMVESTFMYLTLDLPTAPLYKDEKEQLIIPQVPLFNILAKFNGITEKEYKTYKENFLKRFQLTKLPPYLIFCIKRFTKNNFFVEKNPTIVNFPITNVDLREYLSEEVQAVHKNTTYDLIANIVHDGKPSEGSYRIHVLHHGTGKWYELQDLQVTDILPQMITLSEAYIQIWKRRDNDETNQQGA
inactive: [1]; compound concentration: 50uM 0.0546 | [1]; compound concentration: 200uM -0.102 | [2]; compound concentration: 50uM -0.157 | [2]; compound concentration: 200uM -0.0618 | [3]; compound concentration: 50uM 0.0365 | [3]; compound concentration: 200uM -0.18 | [4]; compound concentration: 50uM 0.0136 | [4]; compound concentration: 200uM -0.0545 | [5]; compound concentration: 50uM 0.225 | [5]; compound concentration: 200uM -0.157 | [6]; compound concentration: 0.78uM -0.0849 | [6]; compound concentration: 1.56uM 0.00415 | [6]; compound concentration: 3.13uM -0.107 | [6]; compound concentration: 6.25uM -0.121 | [6]; compound concentration: 12.5uM -0.133 | [6]; compound concentration: 25uM -0.219 | [6]; compound concentration: 50uM -0.32 | [6]; compound concentration: 100uM -0.0966 | [6]; compound concentration: 200uM -0.188 | [7]; compound concentration: 0.78uM -0.138 | [7]; compound concentration: 1.56uM -0.0134 | [7]; compound concentration: 3.13uM 0.0533 | [7]; compound concentration: 6.25uM -0.0819 | [7]; compound concentration: 12.5uM -0.132 | [7]; compound concentration: 25uM -0.181 | [7]; compound concentration: 50uM -0.277 | [7]; compound concentration: 100uM -0.108 | [7]; compound concentration: 200uM -0.208 | [8]; compound concentration: 0.78uM 0.0296 | [8]; compound concentration: 1.56uM -0.22 | [8]; compound concentration: 3.13uM -0.0221 | [8]; compound concentration: 6.25uM -0.000844 | [8]; compound concentration: 12.5uM -0.0179 | [8]; compound concentration: 25uM -0.167 | [8]; compound concentration: 50uM -0.0419 | [8]; compound concentration: 100uM -0.206 | [8]; compound concentration: 200uM -0.187 | [9]; compound concentration: 50uM 0.209 | [9]; compound concentration: 200uM 0.0808 | [10]; compound concentration: 50uM -0.0814 | [10]; compound concentration: 200uM -0.0567

UCHL5 (UniProt Q9Y5K5)
Sequence of UniProt Q9Y5K5 (Q9Y5K5 whole entry): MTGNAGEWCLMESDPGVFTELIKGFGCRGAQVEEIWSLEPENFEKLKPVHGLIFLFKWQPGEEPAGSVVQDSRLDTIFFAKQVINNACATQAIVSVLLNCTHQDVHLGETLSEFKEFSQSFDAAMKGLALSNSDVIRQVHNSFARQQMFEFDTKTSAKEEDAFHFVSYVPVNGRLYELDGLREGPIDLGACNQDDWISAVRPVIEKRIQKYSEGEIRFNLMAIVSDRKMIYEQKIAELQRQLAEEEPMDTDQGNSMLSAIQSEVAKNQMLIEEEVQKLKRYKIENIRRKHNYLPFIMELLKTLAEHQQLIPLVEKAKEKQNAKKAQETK
inactive: [1]; compound concentration: 50uM -0.261 | [1]; compound concentration: 200uM -0.413 | [2]; compound concentration: 50uM -0.312 | [2]; compound concentration: 200uM -0.412 | [3]; compound concentration: 50uM -0.053 | [3]; compound concentration: 200uM -0.389 | [4]; compound concentration: 50uM 0.0591 | [4]; compound concentration: 200uM -0.0343 | [5]; compound concentration: 50uM -0.0586 | [5]; compound concentration: 200uM -0.0877 | [6]; compound concentration: 0.78uM -0.151 | [6]; compound concentration: 1.56uM -0.0693 | [6]; compound concentration: 3.13uM -0.187 | [6]; compound concentration: 6.25uM -0.075 | [6]; compound concentration: 12.5uM -0.156 | [6]; compound concentration: 25uM -0.346 | [6]; compound concentration: 50uM -0.111 | [6]; compound concentration: 100uM -0.166 | [6]; compound concentration: 200uM -0.211 | [7]; compound concentration: 0.78uM -0.425 | [7]; compound concentration: 1.56uM -0.183 | [7]; compound concentration: 3.13uM -0.22 | [7]; compound concentration: 6.25uM -0.255 | [7]; compound concentration: 12.5uM -0.281 | [7]; compound concentration: 25uM -0.176 | [7]; compound concentration: 50uM -0.209 | [7]; compound concentration: 100uM -0.17 | [7]; compound concentration: 200uM -0.35 | [8]; compound concentration: 0.78uM -0.162 | [8]; compound concentration: 1.56uM -0.217 | [8]; compound concentration: 3.13uM -0.188 | [8]; compound concentration: 6.25uM 0.0176 | [8]; compound concentration: 12.5uM -0.23 | [8]; compound concentration: 25uM -0.161 | [8]; compound concentration: 50uM -0.0913 | [8]; compound concentration: 100uM -0.178 | [8]; compound concentration: 200uM -0.266 | [9]; compound concentration: 50uM -0.0479 | [9]; compound concentration: 200uM -0.725 | [10]; compound concentration: 50uM -0.464 | [10]; compound concentration: 200uM -0.644

VCPIP1 (UniProt Q96JH7)
Sequence of UniProt Q96JH7 (Q96JH7 whole entry): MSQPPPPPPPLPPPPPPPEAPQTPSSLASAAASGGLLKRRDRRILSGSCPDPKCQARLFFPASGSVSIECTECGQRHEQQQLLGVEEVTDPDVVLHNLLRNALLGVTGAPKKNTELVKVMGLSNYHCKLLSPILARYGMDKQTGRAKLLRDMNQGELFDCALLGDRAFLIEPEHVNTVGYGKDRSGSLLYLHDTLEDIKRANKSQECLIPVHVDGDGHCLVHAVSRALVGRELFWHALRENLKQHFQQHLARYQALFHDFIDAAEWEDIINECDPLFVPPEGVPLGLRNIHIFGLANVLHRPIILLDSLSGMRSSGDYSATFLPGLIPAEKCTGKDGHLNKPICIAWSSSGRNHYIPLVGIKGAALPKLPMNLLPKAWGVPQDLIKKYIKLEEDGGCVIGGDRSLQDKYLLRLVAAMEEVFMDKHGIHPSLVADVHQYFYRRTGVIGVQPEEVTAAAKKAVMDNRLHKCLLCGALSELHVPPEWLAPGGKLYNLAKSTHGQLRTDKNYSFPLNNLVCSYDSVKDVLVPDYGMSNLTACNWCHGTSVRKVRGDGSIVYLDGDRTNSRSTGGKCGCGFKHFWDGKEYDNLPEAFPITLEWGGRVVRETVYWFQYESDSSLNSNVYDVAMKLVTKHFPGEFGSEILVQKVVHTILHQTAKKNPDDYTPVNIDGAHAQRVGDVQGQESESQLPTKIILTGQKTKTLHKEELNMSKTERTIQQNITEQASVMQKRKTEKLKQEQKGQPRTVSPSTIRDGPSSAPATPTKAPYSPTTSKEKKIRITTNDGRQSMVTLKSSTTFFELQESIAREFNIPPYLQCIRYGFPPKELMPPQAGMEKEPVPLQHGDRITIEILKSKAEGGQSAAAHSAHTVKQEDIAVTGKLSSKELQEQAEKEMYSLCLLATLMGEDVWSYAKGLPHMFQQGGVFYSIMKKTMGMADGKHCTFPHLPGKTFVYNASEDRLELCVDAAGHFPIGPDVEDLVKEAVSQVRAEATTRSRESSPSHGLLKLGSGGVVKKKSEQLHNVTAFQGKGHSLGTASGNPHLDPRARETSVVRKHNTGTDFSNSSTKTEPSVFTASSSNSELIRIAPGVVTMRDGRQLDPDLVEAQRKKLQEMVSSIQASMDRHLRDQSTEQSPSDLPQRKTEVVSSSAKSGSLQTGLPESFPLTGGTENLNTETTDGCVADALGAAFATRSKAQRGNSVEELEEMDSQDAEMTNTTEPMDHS
inactive: [1]; compound concentration: 50uM -0.0812 | [1]; compound concentration: 200uM -0.216 | [2]; compound concentration: 50uM -0.772 | [3]; compound concentration: 50uM -0.0798 | [3]; compound concentration: 200uM -0.257 | [4]; compound concentration: 50uM -0.273 | [4]; compound concentration: 200uM -0.459 | [5]; compound concentration: 50uM -0.59 | [5]; compound concentration: 200uM -0.809 | [6]; compound concentration: 0.78uM -0.0601 | [6]; compound concentration: 1.56uM -0.043 | [6]; compound concentration: 3.13uM -0.312 | [6]; compound concentration: 6.25uM -0.126 | [6]; compound concentration: 12.5uM -0.217 | [6]; compound concentration: 25uM -0.282 | [6]; compound concentration: 50uM -0.514 | [6]; compound concentration: 100uM -0.706 | [7]; compound concentration: 0.78uM -0.284 | [7]; compound concentration: 1.56uM -0.221 | [7]; compound concentration: 3.13uM -0.211 | [7]; compound concentration: 6.25uM -0.266 | [7]; compound concentration: 12.5uM -0.486 | [7]; compound concentration: 25uM -0.463 | [7]; compound concentration: 50uM -0.588 | [7]; compound concentration: 100uM -0.763 | [8]; compound concentration: 0.78uM -0.0679 | [8]; compound concentration: 1.56uM -0.261 | [8]; compound concentration: 3.13uM -0.266 | [8]; compound concentration: 6.25uM -0.105 | [8]; compound concentration: 12.5uM -0.162 | [8]; compound concentration: 25uM -0.176 | [8]; compound concentration: 50uM -0.258 | [8]; compound concentration: 100uM -0.566 | [8]; compound concentration: 200uM -0.808 | [9]; compound concentration: 50uM -0.123 | [9]; compound concentration: 200uM -0.724 | [10]; compound concentration: 50uM -0.514 | [10]; compound concentration: 200uM -0.602
active: [2]; compound concentration: 200uM -1.25 | [6]; compound concentration: 200uM -1.18 | [7]; compound concentration: 200uM -1.11
